# Assay results: PubChem BioAssay
# Activity calls are given as the source filed them. Unless noted, how the calls were made is not given here.
# Columns and labels:
# [1] = HepG2 liver cancer cell viability effects, profiling panel, resazurin fluorescence, 24 h, PK04 Diversity Set (AID 1172); settings: higher = more signal
# [2] = basal S. cerevisiae growth modulation, no modifier, primary screen, OD600, strain BY4716, 24 h, basal condition (AID 1173); settings: OD600, 24 h, higher = more signal, called active from +8 up or from −8 down
# [3] = MM1S myeloma cell viability, profiling panel, resazurin fluorescence, basal, 24 h, PK04 Diversity Set (AID 1174); settings: higher = more signal, called active from +8 up or from −8 down;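 further: MM1S multiple myeloma cell line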
# [4] = target: Dihydroorotate dehydrogenase (quinone), mitochondrial (Plasmodium falciparum (isolate 3D7)) (UniProt Q08210); test: PfDHODH enzyme inhibitors, primary screen, biochemical, C-terminal His tag, absorbance 600 nm (AID 1175); settings: DCIP absorbance 600 nm, higher = more signal, called active from +8 up or from −8 down;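 further: recombinant parasite enzyme with a five histidine tag at its C terminus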
# [5] = P. aeruginosa biofilm formation inhibitors, primary screen, strain PAO1, LB-PBS medium, absorbance 600 nm (AID 1176); settings: P. aeruginosa PAO1 growth/biofilm, A600, 12 h; higher = more signal
# [6] = S. cerevisiae RM11-1a growth modifiers, primary screen, strain RM11-1a, OD600, basal, 24 h (AID 1177); settings: OD600, 24 h, higher = more signal, called active from +8 up or from −8 down;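 further: cultures grown under basal conditions with no added stressor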
# [7] = E. coli acrAB mutant growth effects, primary screen, E. coli filamentation inducers, strain DRC39, OD650, 24 h (AID 1178); settings: higher = more signal, called active from +8 up or from −8 down;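 further: growth measured as culture turbidity by optical density at 650 nm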
# [8] = E. coli acrAB mutant growth effects, primary screen, E. coli filamentation inducers, strain DRC39, OD650, 48 h (AID 1179);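 further: screen aims at cell division blockers that make cells filament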; settings: E. coli DRC39 delta-acrAB growth, higher = more signal, called active from +8 up or from −8 down
# [9] = RPMI8226 myeloma cell viability, profiling panel, resazurin fluorescence, basal, 24 h, PK04 Diversity Set (AID 1180); settings: higher = more signal;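 further: RPMI8826 multiple myeloma cell line at 5000 cells per well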
# [10] = target: E3 ubiquitin-protein ligase XIAP (Homo sapiens) (UniProt P98170); test: XIAP binders, primary screen, biophysical, small-molecule microarray, fluorescence 635 nm (AID 1181); settings: small-molecule microarray binding, higher = more signal;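 further: score merges 667 nm emission and signal to noise over triplicate slides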
# [11] = tested on: XIP peptide (Xip251-270) binding; test: small-molecule binders of XIP peptide, primary screen, biochemical, small-molecule microarray, fluorescence 635/667 nm, 0.1 µg/mL protein (AID 1182); settings: fluorescent protein binding, 635 nm, higher = more signal, called active from +8 up or from −8 down
# XIP peptide (Xip251-270) = test: small-molecule binders of XIP peptide, primary screen, biochemical, small-molecule microarray, fluorescence 635/667 nm, 0.5 µg/mL protein (AID 1183); settings: small-molecule microarray binding, fluorescence 635 nm; higher = more signal
# [12] = Plasmodium falciparum growth inhibition, primary screen, strain 3D7, DAPI fluorescence, 100 nL (AID 1184);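 further: parasites grown inside human red blood cells in medium with human serum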; settings: P. falciparum 3D7 growth, 3 d, higher = more signal
# [13] = target: Homeobox protein Hox-A13 (Mus musculus) (UniProt Q62424); test: inhibitors of HoxA13-DNA binding, primary screen, biochemical, fluorescence polarization, labeled oligonucleotide (AID 1185); settings: 15 min, higher = more signal, called active from +8 up or from −8 down
# [14] = inhibitors of hydroxyurea-induced Chk1 phosphorylation, primary screen, imaging, HeLa, phospho-Chk1 antibody, percent positive cells (AID 1186); settings: hydroxyurea-induced phospho-Chk1 immunofluorescence imaging, higher = more signal
# [15] = inhibitors of hydroxyurea-induced Chk1 phosphorylation, primary screen, imaging, HeLa, phospho-Chk1 nuclear intensity (AID 1187); settings: hydroxyurea-induced phospho-Chk1 immunofluorescence imaging, higher = more signal
# Sequence of E3 ubiquitin-protein ligase XIAP (Homo sapiens) (P98170 whole entry, looked up): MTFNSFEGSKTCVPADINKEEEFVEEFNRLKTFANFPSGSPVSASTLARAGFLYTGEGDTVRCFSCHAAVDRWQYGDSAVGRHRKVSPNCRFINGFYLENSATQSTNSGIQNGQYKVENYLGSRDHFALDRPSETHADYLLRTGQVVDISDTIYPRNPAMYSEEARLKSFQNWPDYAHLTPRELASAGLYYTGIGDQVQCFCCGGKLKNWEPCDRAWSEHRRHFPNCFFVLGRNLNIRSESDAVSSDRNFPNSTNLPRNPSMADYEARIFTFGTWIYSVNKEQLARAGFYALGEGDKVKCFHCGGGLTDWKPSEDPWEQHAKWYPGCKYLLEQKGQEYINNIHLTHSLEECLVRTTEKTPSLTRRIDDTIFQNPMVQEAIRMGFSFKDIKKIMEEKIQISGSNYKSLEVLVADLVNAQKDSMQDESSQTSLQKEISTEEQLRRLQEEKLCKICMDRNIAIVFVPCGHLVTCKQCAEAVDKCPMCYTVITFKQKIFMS
# Sequence of Dihydroorotate dehydrogenase (quinone), mitochondrial (Plasmodium falciparum (isolate 3D7)) (Q08210 whole entry, looked up): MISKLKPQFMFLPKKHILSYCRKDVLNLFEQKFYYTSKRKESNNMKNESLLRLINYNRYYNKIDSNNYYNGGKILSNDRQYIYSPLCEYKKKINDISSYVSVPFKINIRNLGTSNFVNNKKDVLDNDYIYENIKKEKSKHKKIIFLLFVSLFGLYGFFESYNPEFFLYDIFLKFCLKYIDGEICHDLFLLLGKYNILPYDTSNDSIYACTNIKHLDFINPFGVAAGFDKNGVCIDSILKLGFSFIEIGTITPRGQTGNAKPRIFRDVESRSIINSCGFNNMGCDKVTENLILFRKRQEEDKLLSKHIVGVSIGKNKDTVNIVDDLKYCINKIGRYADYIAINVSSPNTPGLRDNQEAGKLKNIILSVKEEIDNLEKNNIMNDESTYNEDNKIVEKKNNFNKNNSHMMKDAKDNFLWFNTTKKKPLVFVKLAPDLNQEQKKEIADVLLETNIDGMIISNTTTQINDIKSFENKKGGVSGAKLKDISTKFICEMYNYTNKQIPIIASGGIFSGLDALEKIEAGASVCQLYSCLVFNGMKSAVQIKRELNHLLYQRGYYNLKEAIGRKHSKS
# Sequence of Homeobox protein Hox-A13 (Mus musculus) (Q62424 whole entry, looked up): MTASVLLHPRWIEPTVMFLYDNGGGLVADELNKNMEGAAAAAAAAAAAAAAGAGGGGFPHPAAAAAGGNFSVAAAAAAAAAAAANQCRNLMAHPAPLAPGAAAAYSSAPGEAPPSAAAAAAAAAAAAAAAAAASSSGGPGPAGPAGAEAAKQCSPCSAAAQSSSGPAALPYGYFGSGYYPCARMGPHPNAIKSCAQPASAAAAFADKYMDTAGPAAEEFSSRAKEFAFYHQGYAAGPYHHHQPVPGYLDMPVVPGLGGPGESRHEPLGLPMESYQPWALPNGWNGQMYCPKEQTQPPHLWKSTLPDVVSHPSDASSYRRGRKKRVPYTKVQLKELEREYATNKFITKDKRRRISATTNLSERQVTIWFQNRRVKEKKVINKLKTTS
SMILES,z-score [1],z-score [2],z-score [3],composite z-score [4],z-score [5],z-score [6],z-score [7],z-score [8],z-score [9],composite z-score [10],composite z-score [11],composite z-score (XIP peptide (Xip251-270)),z-score [12],z-score [13],z-score [14],z-score [15]
COc1ccc([Si](C)(C)[C@H]2[C@H](CCO)O[C@@]3(C(=O)N(Cc4ccccc4)c4ccc(N5CCCCC5=O)cc43)[C@@H]2C)cc1,-1.91,0.234 (inactive),-2.66 (inactive),-2.81 (inactive),1.51 (inactive),3.14 (inactive),0.663 (inactive),0.45 (inactive),-3.46,-0.0025,0.391 (inactive),0.686,-1.67,-5.2 (inactive),-1.39 (inactive),-0.713 (inactive)
CC(C)(C)OC(=O)CC[C@]1(C(=O)NCCN2CCOCC2)COC(c2ccc(OCCCO)cc2)=N1,0.0093,0.321 (inactive),0.382 (inactive),0.731 (inactive),-0.525 (inactive),0.345 (inactive),0.119 (inactive),1.18 (inactive),0.513,-0.0118,1.16 (inactive),0.759,0.51,-3.66 (inactive),-0.131 (inactive),0.0826 (inactive)
COC(=O)[C@H](Cc1ccccc1)N[C@H](/C=C/C1CC1)[C@@H](O)Cc1ccccc1,1,-4.55 (inactive),1.2 (inactive),1.14 (inactive),-0.708 (inactive),-1.44 (inactive),1.58 (inactive),0.398 (inactive),0.663,-0.195,-0.126 (inactive),0.34,-0.873,-5.24 (inactive),-0.748 (inactive),-0.39 (inactive)
O=C1O[C@@H](c2ccccc2)[C@@H](c2ccccc2)N2[C@@H](c3ccc(OCCO)cc3)[C@]3(C(=O)Nc4ccc(C#CCCO)cc43)[C@@H](C(=O)NC[C@H](O)c3ccccc3)[C@H]12,0.148,1.49 (inactive),0.428 (inactive),1.47 (inactive),2.78 (inactive),2.97 (inactive),0.968 (inactive),1 (inactive),0.671,-0.0249,0.0796 (inactive),0.822,-0.271,-3.67 (inactive),-0.174 (inactive),-0.317 (inactive)
CC(C)CNC(=O)[C@@]1(Cc2ccccc2I)c2ccccc2C(=O)N(Cc2ccccc2C(F)(F)F)[C@H]1c1ccc(CO)cc1,-0.165,0.428 (inactive),-0.0663 (inactive),0.366 (inactive),-0.0528 (inactive),0.0567 (inactive),-0.188 (inactive),0.588 (inactive),-0.0359,-0.271,1.43 (inactive),0.875,-0.538,-1.78 (inactive),0.172 (inactive),0.345 (inactive)
CCCNC(=O)[C@@H]1c2ccccc2C(=O)N(Cc2ccccc2OC)[C@H]1c1ccc(CO)cc1,-0.314,-0.42 (inactive),-1.32 (inactive),-0.486 (inactive),-0.0933 (inactive),0.262 (inactive),0.324 (inactive),0.285 (inactive),-0.694,-0.113,0.273 (inactive),0.85,-1.54,-3.2 (inactive),-0.175 (inactive),-0.0848 (inactive)
O=C1NC(=O)C2C1C=CC(C(O)c1ccc(I)cc1)N2Nc1ccc(Cl)cc1Cl (stereo not given),-1.99,-15.1 (active),-0.177 (inactive),-1.4 (inactive),2.06 (inactive),-4.5 (inactive),0.163 (inactive),-0.186 (inactive),-0.137,-0.108,0.9 (inactive),0.284,0.692,-3.94 (inactive),0.0215 (inactive),0.33 (inactive)
COc1cc(CO)cc(I)c1O[C@H]1C=C(C(=O)NCCO)C[C@@H](NC[C@@H]2CCCO2)[C@@H]1O,0.773,-0.813 (inactive),-0.292 (inactive),0.459 (inactive),0.0694 (inactive),0.683 (inactive),1.16 (inactive),0.915 (inactive),0.577,-0.13,0.546 (inactive),0.711,-1.22,-6.95 (inactive),-0.399 (inactive),-1.01 (inactive)
O=C1C2C=CC(C(O)C=Cc3ccc([N+](=O)[O-])cc3)N(Nc3ccccc3F)C2C(=O)N1c1ccccc1 (stereo not given),-0.964,2.18 (inactive),-0.747 (inactive),1.06 (inactive),1.58 (inactive),1.6 (inactive),-0.388 (inactive),-0.138 (inactive),-0.381,0.0101,0.308 (inactive),0.774,-0.448,-4.79 (inactive),-0.668 (inactive),-1.16 (inactive)
CO[C@H]1O[C@H](CO)[C@@H](OC(=O)Nc2ccccc2-c2ccccc2)[C@H](OC(=O)Nc2ccccc2-c2ccccc2)[C@@H]1OC(=O)Nc1ccccc1-c1ccccc1,-0.141,-0.652 (inactive),-0.146 (inactive),0.288 (inactive),1.31 (inactive),2.59 (inactive),0.454 (inactive),0.434 (inactive),0.203,-0.0233,0.979 (inactive),0.801,-2.51,-1.13 (inactive),-0.0022 (inactive),0.119 (inactive)
